IL-2 act: activators of IL-2; IL-2 activation reporter assay, cell-based qHTS; stimulated with anti-CD3/CD4/CD28 beads; in transgenic mouse T cells; hit rate 0.065% among 360,000; activation, % (series mostly up to about 46 µM); in the data active = activation above about 50%; inconclusive = mostly about 30% to 49%; note: 0% is about no effect
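Readout: EGFP and DsRed signals by fluorescent plate cytometry. Unstimulated transgenic mouse T cells received compound 60 min before antibody-bead stimulation, then incubated 18 h at 37 degrees C.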
Nrf2 activator: Nrf2 pathway activation. AREc32 ARE-luciferase reporter (MCF7-derived line), luminescence, 24 h. Potency, µM (doses to about 46.1 µM), for inactives: top-dose activation, actives largely listed as activators. hit rate 0.31% among 410,000. AID 624171; note: potency is the fitted concentration of half-maximal effect; % of control where 0% means no effect; nearly all actives have a fitted effect of over 65% in size
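ARE-driven firefly luciferase activity in AREc32 cells measured after a 24 hr compound exposure at 37 deg C, using Steady-Glo reagent and a 30 min room-temperature hold.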
BRCA1 expr act: BRCA1 expression activation. Potency, µM (titrated, usually from 46.1 µM), inactives show at the highest dose activation, most hits filed as activators. MCF7-BRCA1-FFLuc reporter, luminescence, 48 h; response scale: scaled: vehicle 0%, 10 µM genistein 100%. hit rate 1.1% among 380,000; note: potency is the fitted concentration of half-maximal effect; nearly all actives have a fitted effect of over 80% in size
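48 h compound treatment of MCF7-BRCA1-FFLuc cells (phenol-red free MEM, 37 °C), then 15 min with luciferase substrate and luminescence imaging.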
A549 viability: A549 cytotoxicity, counter-screen for Nrf2 inhibitors; A549 ARE-Fluc cells, CellTiter-Fluor viability, 18-24 h; Potency, µM (top dose mostly 46 µM), inactives show at the top dose activity change, negative = cytotoxicity, usual class: inhibitors; hit rate 0.16% among 390,000; note: potency is the fitted concentration of half-maximal effect; % is set by controls: 0 for no effect and ±100 for the full control effect
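A549 ARE-Fluc cells in 5% FBS OPTI-MEM, 5000 cells/well, rested 2 h then exposed to compounds in concentration-response for 18-24 h at 37 °C. Viability by CellTiter-Fluor fluorescence (Ex 405/Em 525) after 30 min; luciferase luminescence (BugLite, 15 min, RT) read afterwards.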
p53 reactivator: restores transcriptional activity of mutant p53. H1299 p53-A138V BP100-luciferase reporter, luminescence, 24 h. Potency, µM (series often up to 92.2 µM), for inactives: at the highest dose activity change, positive = activation, hits mostly activators. hit rate 0.063% among 320,000; note: potency is the fitted concentration of half-maximal effect; % of control where 0% means no effect; nearly all actives have a fitted effect of over 45% in size
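H1299 (p53-null), stable ts p53-A138V + BP100-Luc; 1000 cells/well, Opti-MEM/10% FBS; cpd 4 pt, 1:5; 24 h, 37 deg C, 5% CO2; detection reagent 10 min RT; luminescence.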
Nrf2 block: inhibitors of Nrf2 signaling; A549 ARE-Fluc reporter, luciferase luminescence, 18-24 h; Potency, µM (doses to about 46 µM), for the others: top-dose activity change, negative = inhibition, most hits filed as inhibitors; hit rate 2.1% among 360,000; AID 504444; note: potency is the fitted concentration of half-maximal effect; % is set by controls: 0 for no effect and ±100 for the full control effect; nearly all actives have a fitted effect of over 60% in size
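Quantitative HTS in A549 cells stably bearing an antioxidant response element-firefly luciferase construct. Inhibition of Nrf2-driven transcription was scored by luminescence after 18-24 h of compound exposure at 37 °C.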
* marks the source's active call; other numbers are inactive results; ? = inconclusive; nt = no result shown. The list is not random: actives were taken first. Their share in the collection is about 3.2%. Unless noted, calls come from the whole dose curve; as a rule, active = well fitted curve in the direction sought with a large enough effect; inconclusive = small, poorly fitted or top-dose-only effect, or another doubt; inactive = no such curve, though single readings can be large; an effect the other way counts as inactive or inconclusive.

SMILES	IL-2 act	Nrf2 activator	BRCA1 expr act	A549 viability	p53 reactivator	Nrf2 block
COc1ccc(Nc2nc(N)nc(CSc3nnc(N)s3)n2)cc1	-1	3%	?	0%	?	?
C[C@H](CO)N1C[C@H](C)[C@@H](CN(C)Cc2ccc(Oc3ccccc3)cc2)Oc2c(NC(=O)C3CC3)cccc2C1=O	-1	-5%	-33%	-17%	-5%	23µM*
O=C(Nc1ccccc1)c1ccc(Cl)c(S(=O)(=O)Nc2ccccc2)c1	nt	11%	nt	-11%	nt	?
Cc1ccc(CN2CCc3c(OCc4ccc(F)cc4)cccc3C2=O)cc1	-1	2%	-22%	3%	4%	?
CC(=O)N1CCN(c2ccc(NCc3cccc(C)c3)cc2)CC1	0	6%	-12%	-3%	-6%	15µM*
COc1ccc(NC(=O)CN(C)S(=O)(=O)c2ccc3nc(C)sc3c2)cc1	nt	1%	nt	-5%	nt	nt
COc1cc2c(cc1OC)C1(Nc3c-2c(Cc2ccccc2)nn3-c2ccccc2)C(=O)Nc2ccccc21 (configuration not stated)	0	0%	-44%	?	0%	12µM*
COC(=O)[C@]1(C)CCC[C@@]2(C)C3CC[C@]4(OC(C)=O)C[C@@]3(CCC21)CC4=O (some centres not stated)	0	1%	7%	4%	-13%	?
Cc1ccc(C)c(NC(=O)Cn2cnc3nc4c(cc3c2=O)CCCC4)c1	nt	0%	nt	-19%	nt	nt
CN1/C(=C\C(=O)c2cccs2)Sc2ccccc21	-2	4µM*	-35%	-28%	?	nt
COc1cc2nc(N3CCCN(C)CC3)nc(NC3CCCCC3)c2cc1OC	nt	nt	-42%	nt	nt	nt
Cc1ccnc2ccc(P(=O)(c3ccccc3)c3ccccc3)cc12	nt	nt	nt	nt	-5%	nt
CCc1cccc(-n2c(=O)c3cccnc3n2CC(=O)NCc2ccc(C)cc2)c1	nt	3%	nt	-14%	nt	?
COc1cccc(C(=O)Nc2cnn(C(C)C)c2)c1	-1	1%	3.5µM*	1%	?	?
O=C(CC1SC(=Nc2cccc3ccccc23)N(Cc2ccccn2)C1=O)Nc1ccccc1Br (configuration not stated)	0	4%	-65%	-19%	-5%	5.2µM*
O=C(OCn1ncc(Cl)c(Cl)c1=O)c1ccccc1Cl	-3	?	-109%	nt	-12%	23µM*
N#CCC(=O)N/N=C\c1ccc(OC/C=C/c2ccccc2)cc1	0	0%	5µM*	0%	3%	3%
COc1ccc(CCNC(=O)C(=O)NCC2OCCN2S(=O)(=O)c2ccc3c(c2)OCCO3)cc1 (configuration not stated)	-4	0%	-20%	-22%	7%	9.2µM*
Fc1ccc(/C=N/Nc2nccnc2Cl)cc1	0	29%	10µM*	-7%	5%	23%
Cc1cc(C(=O)Cn2nnc(-c3ccc(Cl)cc3)n2)c(C)n1CC1CCCO1 (configuration not stated)	3	0%	-52%	-9%	9%	13µM*
Oc1ccccc1/C=N/Nc1nc2ccccc2o1	-4	4%	-38%	3%	?	6%
Cc1cc(Cl)ccc1OCC(=O)N1CCCN(C(=O)COc2ccc(Cl)cc2C)CC1	-1	5%	-55%	?	-7%	?
Cc1nc2nncn2c(N2CCN(c3ccccc3)CC2)c1C	nt	-1%	nt	-2%	nt	-26%
Cc1c(CCC(=O)NCCCCCC(=O)O)c(=O)oc2c(C)c3oc4c(c3cc12)CCCC4	0	-1%	-3%	2%	-5%	?
CCN(CC)S(=O)(=O)c1cc(-c2nnc(-c3ccc(Br)cc3)o2)ccc1Cl	2	-1%	-15%	-22%	-2%	21µM*
CC1(C)N=C(Nc2nc3ccccc3o2)NC2=C1C(=O)CCC2	nt	nt	nt	-1%	nt	?
COc1cc(-c2ccc3ncnc(NCCc4cnc[nH]4)c3c2)cc(OC)c1OC	nt	nt	nt	9%	nt	?
Fc1cccc(C2NN=C(c3ccccc3)S2)c1 (configuration not stated)	-3	3.5µM*	49%	10%	?	?
